The whole screen tested about 330,000 compounds, of which about 5,800 (1.8%) were called active. Cut-off read from the data, not from the text of the source: active = inhibition mostly above about 38% (no sharp cut-off); inactive = mostly below about 40%. What follows is part of a selection rich in actives, with near analogues and random picks from the rest.

Experimental findings from PubChem BioAssay AID485270 (The Scripps Research Institute Molecular Screening Center, 2010) are described below.

For the assay, the target named is Orexin/Hypocretin receptor type 1 (Homo sapiens) (UniProt O43613). Briefly: blocks the human orexin 1 receptor (AID 485270).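 Note: 0% = agonist challenge alone and 100% = reference antagonist.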 Conditions: OX1R-expressing cells, FRET antagonist read-out; at 6.6 µM; stronger effect = higher value.
Orexin/Hypocretin receptor type 1 (Homo sapiens), sequence (O43613 whole entry, looked up): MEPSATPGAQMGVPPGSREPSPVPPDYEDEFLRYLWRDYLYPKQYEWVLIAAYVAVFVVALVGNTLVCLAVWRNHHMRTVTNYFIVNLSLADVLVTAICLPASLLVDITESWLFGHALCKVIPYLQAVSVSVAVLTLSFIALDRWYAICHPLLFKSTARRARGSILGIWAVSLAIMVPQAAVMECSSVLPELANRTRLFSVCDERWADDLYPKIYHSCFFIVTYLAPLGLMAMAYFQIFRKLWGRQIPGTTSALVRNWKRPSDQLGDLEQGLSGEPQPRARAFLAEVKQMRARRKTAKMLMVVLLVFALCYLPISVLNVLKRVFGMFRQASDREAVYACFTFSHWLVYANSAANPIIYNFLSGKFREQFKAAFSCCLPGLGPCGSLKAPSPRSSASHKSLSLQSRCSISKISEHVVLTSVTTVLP
With `CCOc1ncccc1C(=O)Nc1ccc2c(c1)OCCO2`, the inhibition is 14.1% (inactive).

Consider `O=C(Nc1cccc2cccnc12)c1cccc(Cl)c1`, for which the inhibition is 61.5% (active). As for `CC(=O)Oc1ccc2c(c1)C(=O)c1ccccc1C2=O`, the inhibition was 30.9% (active). As for `CCOC(=O)c1c(NC(=O)C2CCN(S(=O)(=O)c3ccc(Cl)cc3)CC2)sc2c1CCCC2`, the figure is 6.08% (inactive); as for `COc1ccc(C)cc1S(=O)(=O)N1CCN(S(=O)(=O)c2cc(C(=O)O)ccc2C)CC1`, 26.6% (inactive); as for `CC(=O)N(O)CCCCCNC(=O)CCC(=O)N(O)CCCCCNC(=O)CCC(=O)N(O)CCCCCNC(=O)CCC(=O)O`, 3.94% (inactive). As for `O=C(NCCC1=CCCCC1)c1ccc(-n2cncn2)cc1`, the figure is 2.77% (inactive); as for `N/C(=N\OC(=O)c1ccc2c(c1)OCO2)c1ccc(Br)cc1`, 10.9% (inactive). Consider `O=C(Nc1ccc(Br)cn1)c1ccc([N+](=O)[O-])o1`, for which the inhibition is 64.5% (active).

Turning to `Cc1ccsc1C(=O)NCCc1ccco1`, the inhibition is 7.13% (inactive). With `O=C(CCc1ccccc1)Nc1ncc([N+](=O)[O-])s1`, the inhibition is 52.7% (active).

As for `C[N+](C)(CCCCCC[N+](C)(C)CCCN1C(=O)c2cccc3cccc(c23)C1=O)CCCN1C(=O)c2cccc3cccc(c23)C1=O`, the inhibition was 68.8% (active). As for `O=C(CN1C(=O)c2cccc3cccc1c23)Nc1ccccc1`, the inhibition is 26.3% (inactive).

In the case of `Cn1cnnc1Sc1ccc(S(C)(=O)=O)cc1[N+](=O)[O-]`, the inhibition is 95.8% (active). Turning to `O=S(=O)([N-]c1nc2ccccc2nc1-[n+]1ccc(Cc2ccccc2)cc1)c1ccc(Br)s1`, the inhibition is 20.8% (inactive). As for `O=C(CN1C(=O)NC2(CCOc3ccccc32)C1=O)Nc1cccc([N+](=O)[O-])c1` (stereo unspecified), the figure is 7.29% (inactive).

For the compound `COc1cccc(/C=N/Nc2cc(C)nc(-c3ccccc3O)n2)c1O`, the inhibition is 107% (active). In the case of `O=C(/C=C/c1ccco1)Nc1cccc(-c2nc3ccccc3[nH]2)c1`, the inhibition was 86.8% (active). In the case of `CC(Oc1ccc2c(-c3ccccc3)cc(=O)oc2c1)C(=O)NC(Cc1c[nH]c2ccccc12)C(=O)O` (stereo unspecified), the inhibition was 12.5% (inactive).

As for `CCC(=O)OCCNc1nc(-c2ccccc2)nc2ccccc12`, the inhibition was 48.8% (active).

For the compound `CCOC(=O)C1Sc2[nH]c(=O)sc2C(c2ccc(Cl)cc2)C1C(=O)OCC` (stereo unspecified), the inhibition was 49.6% (active). `Cc1cccc(NC(=O)c2ccc3nsnc3c2)c1C`: the inhibition is 34.9% (inactive). Turning to `O=C(Nc1cccc(Br)c1)c1ccc2snnc2c1`, the inhibition is 28.6% (inactive). With `COc1ccc(Cl)cc1NC(=O)COC(=O)c1ccc(Br)o1`, the inhibition is 5.94% (inactive).

`COc1ccc(NC(=O)CNc2cc(S(=O)(=O)N3CCOCC3)ccc2N2CCOCC2)c(OC)c1`: the inhibition is 17.1% (inactive). As to `CCN([C@H](CO)C(C)C)S(=O)(=O)c1ccccc1Br`, the inhibition was 8.87% (inactive). With `CC(C)N(C(=O)[C@H]1C[C@H](CC(=O)NC(C)(C)C)C(=O)N2CCc3c([nH]c4ccc(Cl)cc34)[C@]12C)C(C)C`, the inhibition is 8.54% (inactive). Consider `O=C(Nc1cccc(S(=O)(=O)N2CCOCC2)c1)C12CC3CC(CC(C3)C1)C2`, for which the inhibition is 4.36% (inactive). Next, `Cc1cccc(N=Nc2c(C)[nH]n(-c3ccccc3)c2=O)c1`: 6.48% (inactive). Consider `Cc1cccc(-c2nc3ccc(C(=O)NCCN4CCN(C)CC4)cc3nc2-c2cccc(C)c2)c1`, for which the inhibition was 17.7% (inactive). On to `Cc1cc(/C=N/NC(=O)c2cccnc2)c(C)n1CC(C)C`, for which the inhibition was 3.61% (inactive). Take `CCc1nnc(NC(=O)CSCc2cc(=O)n3cc(C)sc3n2)s1`: the inhibition was 8.1% (inactive).

As to `C=CCC[C@@H](Cc1ccc(F)cc1)C(=O)OC[C@H](Cc1c[nH]c2ccccc12)NC(=O)[C@@H](CC=C)CC(=O)N(CCO)Cc1ccccc1`, the inhibition is 7.48% (inactive). Next, `Cc1n[nH]c(=O)c2c(NC(=O)CSc3ccccc3F)oc(C)c12`: 15.6% (inactive).

With `CC(=O)Oc1cccc(C(=O)Nc2ccccc2NC(=O)c2cccc(OC(C)=O)c2)c1`, the inhibition was 6.54% (inactive). `COc1ccccc1N(CCOc1ccccc1)S(=O)(=O)c1ccccc1`: the inhibition was 26.3% (inactive). Regarding `Cn1nnnc1SCC(=O)Nc1cccc(S(=O)(=O)N2CCCCC2)c1`, the inhibition is 12% (inactive). `O=C(CC(n1cncn1)C(Cl)(Cl)Cl)c1ccc([N+](=O)[O-])cc1` (stereo unspecified): the inhibition is 24.6% (inactive).

As to `O=C(NNC(=O)C1CCCC1)c1ccc(F)cc1`, the inhibition was 7.91% (inactive).

Take `CCCCN(C)CCCNC(=O)c1cc(-c2cccs2)nc2ccccc12`: the inhibition is 13.3% (inactive).

Turning to `Cc1ccccc1-n1cc(CNC(=O)C2CCC(=O)N(C3CC3)C2)cn1` (stereo unspecified), the inhibition is 15.2% (inactive).

`COc1ccc(CCNC(=O)Cn2c(=O)n(CC3CCCO3)c(=O)c3ccccc32)cc1OC` (stereo unspecified): the inhibition is 7.5% (inactive). `COc1cc(SC)ccc1C(=O)NNC(=O)C1COc2ccccc2O1` (stereo unspecified): the inhibition is 9.65% (inactive).

With `C[n+]1ccccc1C1CCCC/C1=N\Nc1ccc([N+](=O)[O-])cc1[N+](=O)[O-]` (stereo unspecified), the inhibition was 93.3% (active). For the compound `COc1ccc(C(=O)Nc2cc(S(=O)(=O)N3CCCC3)ccc2Cl)cc1`, the inhibition is 16.2% (inactive). On to `COc1ccc(N(C)S(=O)(=O)c2ccc3c(c2)CC(C)N3C(=O)C2CC2)c(OC)c1` (stereo unspecified), for which the inhibition was 13.5% (inactive).

With `O=C1OCCN1C(=O)[C@H]1[C@H](c2ccc(Cl)cc2)C(c2cccc(Cl)c2)=NN1c1ccc(Br)cc1`, the inhibition was -1.81% (inactive). Take `Cc1n[nH]c(=O)c2c(NC(=O)CSc3cc(Cl)ccc3Cl)oc(C)c12`: the inhibition was 15.7% (inactive). In the case of `CSCCC1NC(=O)N(CC(=O)Nc2cccc(S(=O)(=O)N3CCCCCC3)c2)C1=O` (stereo unspecified), the inhibition was 12.6% (inactive).

In the case of `CC(=O)Nc1ccc(S(=O)(=O)NCCC(=O)N2CCN(c3ccccc3Cl)CC2)cc1`, the inhibition was 13.1% (inactive). As for `COc1cccc(N2CCN(C(=O)C3CCCN(S(=O)(=O)c4cnc[nH]4)C3)CC2)c1` (stereo unspecified), the inhibition was 4.15% (inactive). As for `O=C(NC(=S)Nc1ccc(Br)cc1F)C1CCCCC1`, the figure is 4.65% (inactive); as for `O=C(Nc1ccccc1)c1ccc2nsnc2c1`, 41.3% (active).

As to `O=C(COC(=O)c1ccccc1O)NCc1ccco1`, the inhibition is 9.75% (inactive). With `Cc1noc(C)c1NC(=O)Nc1ccc2c(c1)C(=O)N([C@H](C)CO)C[C@H](C)[C@@H](CN(C)S(=O)(=O)c1cn(C)cn1)O2`, the inhibition was 0.36% (inactive).

`COc1cc(C=NNC(=O)c2cccnc2)ccc1OC(=O)c1ccccc1F`: the inhibition is 8.6% (inactive). In the case of `COC(=O)C1CCN(C(=O)COC(=O)c2cc(S(=O)(=O)N3CCOCC3)ccc2C)CC1`, the inhibition was -3.08% (inactive). Turning to `O=C1N[C@H](Cc2ccccc2)C(=O)N[C@H]1Cc1cn(S(=O)(=O)c2ccccc2)c2ccccc12`, the inhibition was 24.8% (inactive). `CCOC(=O)C1CCN(c2ccc(C(=O)O)cc2[N+](=O)[O-])CC1`: the inhibition is 57.8% (inactive). Next, `COc1ccccc1N(CC(=O)Nc1ccc(C)cc1Cl)S(=O)(=O)c1cccs1`: 9.45% (inactive); `COc1cc2ccccc2cc1C(=O)Nc1ccncc1`: 17.8% (inactive). As for `CC(NC(=O)COC(=O)Cn1cc(C(F)(F)F)ccc1=O)c1ccccc1` (stereo unspecified), the figure is 3.44% (inactive). Regarding `C#CCOCCOCCOCCNc1nc(N2CCN(C(=O)C([C@@H](C)O)n3cc([C@@H](N)CCCCN)nn3)CC2)nc(N2CCN(C(=O)[C@H](CCCCN)n3cc(CN)nn3)CC2)n1` (stereo partly specified), the inhibition was 6.34% (inactive). As for `O=C(COC(=O)CSc1ccccc1)Nc1ccc(F)cc1F`, the inhibition was 13.6% (inactive). On to `CN(C)/N=C/c1cc(Cl)cc([N+](=O)[O-])c1O`, for which the inhibition is 46.4% (inactive). On to `Cc1c(NC(=O)C(C)Oc2cccc(Cl)c2)c(=O)n(-c2ccccc2)n1C` (stereo unspecified), for which the inhibition is 16% (inactive). `CNC(=O)c1cc2c(ccc3ccccc32)oc1=N`: the inhibition was 50.1% (inactive). On to `CCC(C(=O)NCc1ccc(OC)cc1)n1nc(C)n2c(cc3occc32)c1=O` (stereo unspecified), for which the inhibition was 9.82% (inactive).

For the compound `COC(=O)Cn1c(O)c(N=NC(=O)OC)c2ccccc21`, the inhibition is 41.9% (inactive). Consider `C/C(N)=C(/C#N)C(=O)COC(=O)c1cc(-c2ccc(C)cc2)nc2ccccc12`, for which the inhibition was 86.7% (active). In the case of `CC1O[C@H](OC2C(COC3OC(CO)C(O)[C@H](O)C3O)OC(OC3CC[C@]4(C)C(CC[C@@]5(C)[C@@H]4C=C[C@]46OC[C@@]7(CCC(C)(C)C[C@H]74)C(O)C[C@@]56C)C3(C)C)C(O)C2O)C(O)C(O)C1O` (stereo partly specified), the inhibition is 0.25% (inactive). As for `CCOC(=O)CSc1nc(C)cc2c1C(=O)OC2`, the figure is 5.73% (inactive); as for `CC1CN(C(=O)c2ccccc2NS(=O)(=O)c2cccc([N+](=O)[O-])c2)CC(C)O1` (stereo unspecified), 27.1% (inactive); as for `Cc1cc(C)c(C#N)c(SCc2ccccc2C(=O)O)n1`, 27.5% (inactive). As for `CN1CCN(/N=C/c2ccc(-c3ccc([N+](=O)[O-])cc3)o2)CC1`, the figure is 83.2% (active). In the case of `C[C@H](CO)N1C[C@H](C)[C@@H](CN(C)S(=O)(=O)c2ccc(F)cc2)Oc2c(NC(=O)Nc3ccccc3)cccc2C1=O`, the inhibition was 3.72% (inactive).

As for `COc1cc(OC)c(NC(=O)c2ccc(Br)o2)cc1Cl`, the inhibition is 81.8% (active). For the compound `COc1cccc2cc(C(N)=O)/c(=N\NC(=O)c3ccccc3)oc12`, the inhibition was 5.27% (inactive). On to `Cc1ccc(C)c(N2CCN(C(=O)CCc3nc(-c4cccc(C(F)(F)F)c4)no3)CC2)c1`, for which the inhibition is 5.16% (inactive). As to `CCN(C(=O)COC(=O)c1sccc1C)c1c(N)n(Cc2ccccc2)c(=O)[nH]c1=O`, the inhibition was 21.4% (inactive). Take `Cn1c(N)c(C(=O)COC(=O)c2cnc(Cl)c(Cl)c2)c(=O)n(C)c1=O`: the inhibition is 6.46% (inactive).

Regarding `COc1ccc(-c2cc3ncccc3cn2)cc1`, the inhibition was 21.6% (inactive). As to `CC(O)CNCCOc1cccc(Oc2ccccc2)c1` (stereo unspecified), the inhibition was 3.22% (inactive).

On to `CC[C@]1(C(=O)OC)[C@H]2C(=O)N(C)C(=O)[C@H]2[C@H]2CN(C)C(=NCc3ccccc3)N21`, for which the inhibition was 2.73% (inactive). For `Cc1ccccc1NC(=O)CSC(=O)c1ccccc1`, the inhibition was 3.63% (inactive). For the compound `CC1CCN(c2oc(-c3ccccc3F)nc2C#N)CC1`, the inhibition was 9.88% (inactive).

One may read the inhibition as the relative decrease from the control value, in per cent.
